This excerpt belongs to a sample that is enriched for hits.
ST2 IL33 inh = IL1RL1 inhibition. Q01638. AlphaLISA ST2-Fc/biotin-IL-33 interaction, 1 h. inhibition, % for hits at 17 µM. hit rate 2.3% among 78,000. AID 1259354; in the data active = inhibition above about 30%
Target sequence (Q01638 whole entry, looked up): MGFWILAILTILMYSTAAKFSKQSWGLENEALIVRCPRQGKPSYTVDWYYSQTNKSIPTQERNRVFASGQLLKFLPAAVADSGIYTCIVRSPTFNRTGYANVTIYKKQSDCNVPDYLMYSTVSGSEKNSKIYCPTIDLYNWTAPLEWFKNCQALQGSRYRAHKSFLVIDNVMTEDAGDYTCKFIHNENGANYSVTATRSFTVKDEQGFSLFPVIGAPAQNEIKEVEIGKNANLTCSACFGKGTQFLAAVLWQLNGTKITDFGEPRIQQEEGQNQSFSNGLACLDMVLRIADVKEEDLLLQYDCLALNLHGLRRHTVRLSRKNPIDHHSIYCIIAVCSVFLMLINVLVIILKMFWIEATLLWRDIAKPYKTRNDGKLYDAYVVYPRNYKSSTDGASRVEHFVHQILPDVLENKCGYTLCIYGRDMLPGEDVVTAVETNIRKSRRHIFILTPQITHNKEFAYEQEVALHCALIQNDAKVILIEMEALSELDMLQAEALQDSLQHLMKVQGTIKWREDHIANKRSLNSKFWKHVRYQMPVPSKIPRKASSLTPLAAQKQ
Active calls of the source: *; i = inactive.

SMILES | ST2 IL33 inh
CCN(CC)C(=O)Cn1cc(/C=C2\C(=O)NC(=O)N(CC)C2=O)c2ccccc21 | i
COc1ccc(N=Cc2c(O)ccc3oc4c(c23)CCCC4)cc1 | 40%*
Nc1ccc2nc3c(=O)[nH]c(=O)[nH]c3nc2c1 | 53%*
Cc1ccc(N2C(=O)CC(Sc3nc4ccccc4o3)C2=O)cc1 (stereo unspecified) | i
O=C(Nc1ccc(Oc2ccccc2)cc1)C1CC1 | i
Cc1ccc2c(c1[N+](=O)[O-])C(=O)c1ccccc1C2=O | i
COc1ccc(N2CC(NC(=O)c3ccc(Br)o3)CC2=O)cc1 (stereo unspecified) | 31%*
O=C1NC(=Nc2ccccc2)c2c1cccc2[N+](=O)[O-] | i
CCOc1ccc2nc(N3CCC(C(=O)NCc4ccccc4OC)CC3)nc(C)c2c1 | i
CS(=O)(=O)c1cc([N+](=O)[O-])c(Sc2nc3ccccc3o2)c([N+](=O)[O-])c1 | i
CC1CCc2oc3cc([N+](=O)[O-])cc([N+](=O)[O-])c3c2C1 (stereo unspecified) | 59%*
CCCSc1nnc(NC(=O)c2ccc(F)cc2)s1 | i
COCCN(CCOC)C(=O)[C@@H](C)C1CC[C@@]2(C)CC[C@H](NC(=O)c3ccncc3)[C@@H](C)[C@@H]2[C@H]1O (stereo partly specified) | i
C[C@@]12CC[C@@H](C[C@@H]1N)C2 | 41%*
CNCC(=O)N1CCCC(OCc2ccccn2)C1 (stereo unspecified) | i
COc1ccccc1-n1nc(C(=O)O)c2ccccc2c1=O | i
[O-][n+]1c2ccccc2[n+]([O-])c2cc(O)ccc21 | 35%*
Cc1cccc2[nH]c(-c3ccc(NC(=O)c4ccc(N)cc4)cc3)nc12 | i
COC(=O)C1=C(NC(=O)c2ccc(OC)cc2OC)CCS1 | 32%*
CC(=O)N1CCn2c3c(c4cc(C5CCCCC5)ccc42)CCCC31 (stereo unspecified) | i
OC(COCc1ccc2c(c1)OCO2)CN1CCN(c2cccc(Cl)c2)CC1 (stereo unspecified) | i
O=C(C1Cc2ccccc2C1)N1CCC(n2cc(C3CCCC3)nn2)CC1 | i
CCC1CCCCN1C(=O)c1cc2c(=O)n3ccccc3nc2n1C (stereo unspecified) | i
Cc1cc(N2CCC(CCCc3ccccc3)(C(=O)O)CC2)nc(N)n1 | i
COc1ccc(S(=O)(=O)N2C[C@@H]3C[C@H](C2)c2ccc(-c4ccc(SC)cc4)c(=O)n2C3)cc1 | i
SMILES | ST2 IL33 inh
CC1CC(=O)C2=C(C1)OC(N)=C(C#N)C2c1ccco1 (stereo unspecified) | i
CN(C)C(C(=O)N1C[C@@H]2[C@H](C1)[C@H]1CC[C@@H]2O1)c1ccc2c(c1)OCO2 (stereo partly specified) | 50%*
CC(C)CC(NC(=O)CN(C)C)c1nnc2n1CCN(C(=O)/C=C/c1ccc(F)cc1)CC2 (stereo unspecified) | i
COCCNC(=O)[C@@H](C)[C@@H]1CC[C@@]2(C)CC[C@H](NC(=O)c3ccccc3)[C@@H](C)[C@@H]2[C@H]1O | i
COC(=O)C1=NN(C(=O)c2cccc(OC)c2)C(O)(c2ccc(Cl)cc2)C1 (stereo unspecified) | i
CC(=O)N1CCc2cc(S(N)(=O)=O)ccc21 | i
O=C1CC(Sc2ccccn2)C(=O)N1c1ccc(Br)cc1 (stereo unspecified) | 40%*
N#CC1=C(N)OC2=C(C(=O)CCC2)C12C(=O)Nc1ccccc12 (stereo unspecified) | i
Cc1cc(NC(=O)CN2C(=O)S/C(=C\c3ccccc3)C2=O)no1 | i
O=C(CSc1nc2c(c(=O)n1-c1ccc(Cl)cc1)SCC2)Nc1ccccc1F | i
COc1ccc(-c2csc(/C(C#N)=C/c3cccc(F)c3)n2)cc1 | 43%*
COc1cc(C=O)ccc1OCCCOc1ccccc1C(=O)O | i
Cn1c(=O)c(Cc2ccccc2F)nc2ccccc21 | i
COc1ccc(NC(=O)c2cnc3n(c2=O)CCS3)cc1 | i
Cn1c(SCC(=O)Nc2ccc3c(c2)OCCO3)nc2c([nH]c3ccccc32)c1=O | i
O=c1[nH]c2ccc(N=Cc3ccc(O)cc3O)cc2[nH]1 | i
CC1(C)CC(=O)C(C(C2=C(O)CC(C)(C)CC2=O)c2ccc([N+](=O)[O-])s2)C(=O)C1 (stereo unspecified) | 30%*
CSCCCNC(=O)C1CCCN(C2CCN(Cc3ccccc3)CC2)C1 (stereo unspecified) | i
O=C1N/C(=N/O)S/C1=C/c1ccc([N+](=O)[O-])cc1 | i
COc1ccc(N2C(=O)NC(=O)/C(=C/c3cc(Br)c(O)c([N+](=O)[O-])c3)C2=O)cc1 | i
Cn1c2c(c3cc([N+](=O)[O-])ccc31)CCCC2=O | i
CC(=O)Nc1sc2c(c1C#N)CCC2 | i
O=C(O)C1CCC(c2ccccc2)CC1 (stereo unspecified) | i
Cc1ccc(Nc2cc(C)nc(Nc3ccc(NC(=O)C4CCCCC4)cc3)n2)cc1 | 30%*
CCOCCCn1c(SCC(=O)NC2CCCC2)nc2c(sc3ccccc32)c1=O | i
SMILES | ST2 IL33 inh
Cc1ccc(OCc2cc(=O)n3oc(C)cc3n2)c(NC(=O)c2cccc(F)c2)c1 | i
CC(C)C(=O)Nc1cccnc1-c1ccn[nH]1 | i
O=C(CN1C(=O)/C(=C\c2cccc(Cl)c2)Sc2ccccc21)NCCN1CCOCC1 | 36%*
CCCN1CCC(N2CCOC(Cc3cccc(OC)c3)C2)CC1 (stereo unspecified) | i
CCOc1ccc(-c2csc(/C(C#N)=C/c3ccc(OC)cc3)n2)cc1 | 54%*
CCN(C)c1ccc(/C=C2/C(=O)N(c3ccc(Cl)c(Cl)c3)N=C2C)cc1 | 30%*
c1cc(N2CCOCC2)ncc1-c1noc([C@@H]2CCCN2C2CCOCC2)n1 | i
CCOC1=NC2Nc3ccccc3N(CC)C2C1c1ccc([N+](=O)[O-])cc1 (stereo unspecified) | i
N#Cc1ccc(-c2ccccc2)nc1SCC(=O)c1ccc(O)c(O)c1 | i
Nc1nc(-c2ccc([N+](=O)[O-])cc2)cs1 | i
Cc1ccccc1NC1=C(N)C(=O)c2ccccc2C1=O | 87%*
Cc1ccccc1-c1cc(N2CCN(S(=O)(=O)c3c(C)noc3C)CC2)ncn1 | i
CCOc1ccc(C2CC(=O)C3=C(C2)Nc2ccccc2NC3c2ccccc2F)cc1OC (stereo unspecified) | i
COc1cc([N+](=O)[O-])cc(CN2CCOCC2)c1O | i
C[C@@H]1O[C@@H](O[C@@H]2[C@@H](O)[C@H](C)O[C@@H](OCC3OC(Oc4c(-c5ccc(O)c(O)c5)oc5cc(O)cc(O)c5c4=O)C(O)C(O)C3O)[C@@H]2O)[C@H](O)[C@H](O)[C@H]1O (stereo partly specified) | i
Cc1cc(C)n(-c2cc(N3CCN(C(=O)c4ccco4)CC3)ccc2[N+](=O)[O-])n1 | i
COc1ccc(OC)c(/C=C2\N=C(c3cccs3)OC2=O)c1 | i
Cc1cccc(C)c1OCCCN(C)C(=O)C(=O)c1cccn1C | i
O=C(NCc1cnc2c(c1)CCC2)C1CC(=O)N(Cc2ccccn2)C1 (stereo unspecified) | i
COC(=O)c1ccc(C(=O)N2CCCC(CO)(Cc3ccc(F)cc3F)C2)nc1 (stereo unspecified) | i
Cc1[nH]cnc1CN1CCC(N2CCC(C(=O)NCC3CCCO3)CC2)CC1 (stereo unspecified) | i
COc1ccccc1NC(=O)C1c2cc(OC)c(OC)cc2C(=O)N(C)C1c1cccs1 (stereo unspecified) | i
CC(C)COc1ccc2c(c1)c1c3n2CCNC3CCC1 (stereo unspecified) | i
